Results from the supplement of paper PMC6897291.

Tested on: RIVA
Assay: growth inhibition by drug alone (1 - RLU/untreated control) (fraction); higher = stronger inhibition
Settings: 177Lu-lilotomab satetraxetan 0 ug/ml
Procedure: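 RIVA (RI-1) ABC-DLBCL cells were pretreated or not for 18 h with 0.5 ug/ml 177Lu-lilotomab satetraxetan (600 MBq/mg), washed and seeded (3000 cells/well) on 384-well plates pre-printed with the Selleck Cambridge Cancer Compound library. Viability was read by RealTime-Glo luminescence on days 3-6 after seeding. Effect = 1 - RLU/mean RLU of the 48 untreated no-drug control wells per plate; Bliss score = (M-E)/(1-Fa).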

CC1=C2C[C@H]3[C@@H](CC=C4C[C@@H](O)CC[C@@]43C)[C@@H]2CC[C@]12O[C@@H]1C[C@H](C)CN[C@H]1[C@H]2C [Cyclopamine]
growth inhibition by drug alone (10 nM, time (day): 3): -0.0274
growth inhibition by drug alone (10 nM, time (day): 4): 0.0131
growth inhibition by drug alone (10 nM, time (day): 5): -0.0438
growth inhibition by drug alone (10 nM, time (day): 6): -0.264
growth inhibition by drug alone (100 nM, time (day): 3): 0.0149
growth inhibition by drug alone (100 nM, time (day): 4): 0.0126
growth inhibition by drug alone (100 nM, time (day): 5): -0.0321
growth inhibition by drug alone (100 nM, time (day): 6): -0.131

CC(=O)Nc1ccc(OC[C@](C)(O)C(=O)Nc2ccc([N+](=O)[O-])c(C(F)(F)F)c2)cc1 [Andarine (GTX-007)]
growth inhibition by drug alone (10 nM, time (day): 3): 0.017
growth inhibition by drug alone (10 nM, time (day): 4): -0.0064
growth inhibition by drug alone (10 nM, time (day): 5): -0.271
growth inhibition by drug alone (10 nM, time (day): 6): -0.322
growth inhibition by drug alone (100 nM, time (day): 3): -0.229
growth inhibition by drug alone (100 nM, time (day): 4): -0.219
growth inhibition by drug alone (100 nM, time (day): 5): -0.21
growth inhibition by drug alone (100 nM, time (day): 6): -0.215

Cc1cc2c(C(C)C)c(O)c(O)c(C=O)c2c(O)c1-c1c(C)cc2c(C(C)C)c(O)c(O)c(C=O)c2c1O [Gossypol]
growth inhibition by drug alone (10 nM, time (day): 3): -0.235
growth inhibition by drug alone (10 nM, time (day): 4): -0.278
growth inhibition by drug alone (10 nM, time (day): 5): -0.288
growth inhibition by drug alone (10 nM, time (day): 6): -0.349
growth inhibition by drug alone (100 nM, time (day): 3): -0.0878
growth inhibition by drug alone (100 nM, time (day): 4): -0.143
growth inhibition by drug alone (100 nM, time (day): 5): -0.172
growth inhibition by drug alone (100 nM, time (day): 6): -0.216

C[C@]12CCC(=O)C(O)=C1CC[C@@H]1[C@@H]2CC[C@]2(C)C(=O)CC[C@@H]12 [Formestane]
growth inhibition by drug alone (10 nM, time (day): 3): -0.227
growth inhibition by drug alone (10 nM, time (day): 4): -0.249
growth inhibition by drug alone (10 nM, time (day): 5): -0.286
growth inhibition by drug alone (10 nM, time (day): 6): -0.391
growth inhibition by drug alone (100 nM, time (day): 3): -0.322
growth inhibition by drug alone (100 nM, time (day): 4): -0.306
growth inhibition by drug alone (100 nM, time (day): 5): -0.36
growth inhibition by drug alone (100 nM, time (day): 6): -0.445

O=P1(N(CCCl)CCCl)NCCCO1 (stereo not given) [Cyclophosphamide monohydrate]
growth inhibition by drug alone (10 nM, time (day): 3): -0.165
growth inhibition by drug alone (10 nM, time (day): 4): -0.182
growth inhibition by drug alone (10 nM, time (day): 5): -0.227
growth inhibition by drug alone (10 nM, time (day): 6): -0.326
growth inhibition by drug alone (100 nM, time (day): 3): 0.0466
growth inhibition by drug alone (100 nM, time (day): 4): -0.0413
growth inhibition by drug alone (100 nM, time (day): 5): -0.0801
growth inhibition by drug alone (100 nM, time (day): 6): -0.114
